The record followed here is PubChem BioAssay (NCATS).

Molecules are shown by their SMILES. Several values for one entry are separate records, joined by “and”; a condition that tells them apart may be missing. Equal entries are not always repeated. Results filed as inconclusive are left out. More than one record can exist for a structure, and the calls need not agree. Activity calls are given as the source filed them. Unless noted, the call rests on the fitted dose curve; in most records, active means well fitted curve in the direction sought with a large enough effect; inconclusive means small, poorly fitted or top-dose-only effect, or another doubt; inactive means no such curve, though single readings can be large; an effect the other way counts as inactive or inconclusive.

Assay [1] addresses Atrial natriuretic peptide receptor 1 (Homo sapiens) (UniProt P16066). The assay is described as follows: Natriuretic polypeptide receptor (hNpr1) antagonism - Pilot screen (AID 1347049; calls by dose curve;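 further: agonist-evoked cGMP luminescence read 20 min after hNppA addition; series mostly up to about 58 µM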). A digest of the protocol: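 cGMP-sensor HEK293/hNpr1 cells, 1500/well, plated overnight at 37C. 2% GloSensor reagent, 2 h RT. Compound (23 nL pin transfer) 30 min RT, baseline luminescence pre-read. 0.1 nM hNppA, 20 min RT, post-read.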

The target of assay [2] is Atrial natriuretic peptide receptor 2 (Homo sapiens) (UniProt P20594). The assay is described as follows: Natriuretic polypeptide receptor (hNpr2) antagonism - Pilot subtype selectivity assay (AID 1347050; calls by dose curve). A digest of the protocol:
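Luminescence from a genetically encoded cGMP luciferase biosensor in hNpr2-expressing HEK293 cells is read before and 20 min after adding 1 nM hNppC. Test compounds, in interplate 1:5 titrations, are added 30-50 min ahead of the agonist.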

Assay [3] is described as follows: NS1 protein of Zika virus - qHTS assay to identify small molecule inhibitors in human HEK 293 cells (AID 1347053). Further: nearly all actives have a fitted effect of over 55% in size. Further: potency means the concentration at half of the fitted maximal effect. A digest of the protocol: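 Read-out is a two-antibody TR-FRET for ZIKV NS1, normalized between uninfected cells and infected cells. Compound added 1 h before MR766 infection at MOI 0.5; human HEK 293 cells incubated 24 h, 37 C.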
(In general: Quantitative high-throughput screening tests each substance at several concentrations.)

Assay [4] has as its target T1, Tyrosine-protein phosphatase non-receptor type substrate 1 (Homo sapiens) + Leukocyte surface antigen CD47 (Homo sapiens) (UniProt P78324+Q08722). The assay is described as follows: CD47-SIRPalpha protein protein interaction - LANCE assay qHTS validation (AID 1347057; active means well fitted curve in the direction sought with a large enough effect in the signal ratio, with a control signal flat, not every such curve was filed as active; the % refers to the signal ratio; further: series mostly up to about 38 µM). A digest of the protocol:
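Inhibition of soluble CD47/SIRPalpha ectodomain association by titrated compounds, measured as 665/615 nm time-resolved FRET ratio after sequential 30 min room-temperature incubations.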
Background: Time-resolved FRET reads energy transfer from a long-lived donor to a nearby acceptor.

For assay [5], the target named is T1, Tyrosine-protein phosphatase non-receptor type substrate 1 (Homo sapiens) + Leukocyte surface antigen CD47 (Homo sapiens). The assay is described as follows: CD47-SIRPalpha protein protein interaction - HTRF assay qHTS validation (AID 1347058; active means well fitted curve in the direction sought with a large enough effect in the signal ratio, not every such curve was filed as active; the % refers to the signal ratio; further: series mostly up to about 38 µM). A digest of the protocol: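 Soluble extracellular domains (6His-CD47, Avi-tag-biotinylated SIRPalpha) in PBS pH 7.4 with 0.05% IGEPAL CA-630. Compounds were preincubated 30 min at RT with CD47 and anti-His-Eu, then SIRPalpha and SAV-XL665 were added. TR-FRET 665/615 ratio.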

Assay [6] has the same target. The assay is described as follows: CD47-SIRPalpha protein protein interaction - Alpha assay qHTS validation (AID 1347059).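 Further: bead proximity luminescence from CD47 binding SIRPalpha after compound preincubation with SIRPalpha.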 A digest of the protocol:
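SIRPalpha-biotin 25 nM + cpd, 30 min RT, dark; add CD47-His 12.5 nM, 30 min; add Ni-NTA/SAV beads 10 ug/mL, 30 min; AlphaScreen. Buffer PBS pH 7.4 + 0.05% IGEPAL CA-630. Non-biotinylated SIRPalpha as control inhibitor.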

Assay [7] has as its target Parathyroid hormone/parathyroid hormone-related peptide receptor (Homo sapiens) (UniProt Q03431). The assay is described as follows: qHTS for PTHR1 Agonists: Optimization Screen against the NCGC LOPAC library (AID 1347079).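 Further: GloSensor cAMP luminescence in HEK-293 GP2 cells expressing human PTHR1 with IBMX.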 Put shortly:
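HEK-293 GP2 cells, PTHR1 + GloSensor cAMP; 3000 cells/well, o/n. Luciferin + IBMX 0.5mM each (stock), 1 hr 37C. Cpd titration, 1 hr 37C. Lum after 15 min RT. Ctrl M-PTH(1-15) top 10uM.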

The nature of assay [8]: qHTS of pediatric cancer cell lines to identify multiple opportunities for drug repurposing: Primary screen for TC32 cells (AID 1347089). Further: nearly all actives have a fitted effect of over 60% in size. A digest of the protocol:
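Measured quantity: luminescence from CellTiter-Glo, reflecting metabolically active TC32 cells following 48 h of compound. Curves came straight from multi-point titrations, with 8 or 11 points in primary and 11 in confirmatory screening.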

A short description of assay [9]: qHTS of pediatric cancer cell lines to identify multiple opportunities for drug repurposing: Primary screen for A673 cells (AID 1347092). Further: nearly all actives have a fitted effect of over 45% in size. Further: potency means the concentration at half of the fitted maximal effect. Put shortly:
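Cells are plated, rested 5 h, dosed by pintool, incubated 48 h, then lysed with CellTiter-Glo and read by luminescence. DMSO is the neutral control; bortezomib at 2.3 uM final is the positive control.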

The nature of assay [10]: qHTS of pediatric cancer cell lines to identify multiple opportunities for drug repurposing: Primary screen for SK-N-MC cells (AID 1347093). Further: potency means the concentration at half of the fitted maximal effect. Put shortly:
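Metabolically active cells were quantified by ATP-dependent luminescence (CellTiter-Glo, 15 min at room temperature) following 48 h treatment. Cells had been plated at 500-1,000 per well and settled for 5 h beforehand.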

Assay [11] can be described thus: qHTS of pediatric cancer cell lines to identify multiple opportunities for drug repurposing: Primary screen for NB-EBc1 cells (AID 1347095). Further: potency means the concentration at half of the fitted maximal effect. Put shortly:
(§1)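 Following a 5-hour attachment period, cells at 500-1,000/well received compounds and were cultured for 48 hours. CellTiter-Glo was added and luminescence read to estimate viable, metabolically active cells.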

Assay [12] in a line: qHTS of pediatric cancer cell lines to identify multiple opportunities for drug repurposing: Primary screen for Saos-2 cells (AID 1347097). Further: nearly all actives have a fitted effect of over 40% in size. Further: potency means the concentration at half of the fitted maximal effect. Put shortly:
as §1

Assay [13] in a line: qHTS of pediatric cancer cell lines to identify multiple opportunities for drug repurposing: Primary screen for SK-N-SH cells (AID 1347098). Further: nearly all actives have a fitted effect of over 65% in size. Further: potency means the concentration at half of the fitted maximal effect. A digest of the protocol:
(§2)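 Cells (500-1,000/well) rested 5 h, then received compounds for 48 h; metabolically active cells were measured by CellTiter-Glo luminescence. Final concentrations spanned up to 46 µM (MIPE, 11-point) or 0.59 nM-46 µM (NPC, 8-point) in primary screens, 11-point in follow-ups.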

A short description of assay [14]: qHTS of pediatric cancer cell lines to identify multiple opportunities for drug repurposing: Primary screen for LAN-5 cells (AID 1347100). Put shortly: (§3)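 Viability after 48 h compound treatment at 37C, 500-1,000 cells/well, read as ATP luminescence with CellTiter-Glo. Primary screens used 11-point (MIPE, 0.78 nM-46 µM) or 8-point (NPC, 0.59 nM-46 µM) final concentrations; follow-up screens used 11-point dilutions.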

Assay [15] can be described thus: qHTS of pediatric cancer cell lines to identify multiple opportunities for drug repurposing: Primary screen for U-2 OS cells (AID 1347096). Further: nearly all actives have a fitted effect of over 50% in size. Put shortly:
as §3

Assay [16] can be described thus: qHTS of pediatric cancer cell lines to identify multiple opportunities for drug repurposing: Primary screen for NB1643 cells (AID 1347099). Further: nearly all actives have a fitted effect of over 50% in size. Put shortly: as §1
A short description of assay [17]: qHTS of pediatric cancer cell lines to identify multiple opportunities for drug repurposing: Primary screen for SJ-GBM2 cells (AID 1347091). Put shortly:
(§4)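 Viability measured as metabolically active cells via CellTiter-Glo luminescence following 48 hours of compound exposure, 11-point dilutions in confirmatory testing. 500-1,000 cells/well plated 5 hours before dosing; controls were DMSO and 2.3 µM bortezomib.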

Assay [18] is described as follows: qHTS of pediatric cancer cell lines to identify multiple opportunities for drug repurposing: Primary screen for BT-37 cells (AID 1347094). Further: series mostly up to about 57 µM. Put shortly:
as §1

The nature of assay [19]: qHTS of pediatric cancer cell lines to identify multiple opportunities for drug repurposing: Primary screen for BT-12 cells (AID 1347101). Further: nearly all actives have a fitted effect of over 25% in size. Further: potency means the concentration at half of the fitted maximal effect. A digest of the protocol:
as §2

Assay [20] in a line: qHTS of pediatric cancer cell lines to identify multiple opportunities for drug repurposing: Primary screen for DAOY cells (AID 1347090). Further: series mostly up to about 46 µM; nearly all actives have a fitted effect of over 55% in size. Put shortly: as §4

Atrial natriuretic peptide receptor 2 (Homo sapiens), sequence (P20594 whole entry, looked up): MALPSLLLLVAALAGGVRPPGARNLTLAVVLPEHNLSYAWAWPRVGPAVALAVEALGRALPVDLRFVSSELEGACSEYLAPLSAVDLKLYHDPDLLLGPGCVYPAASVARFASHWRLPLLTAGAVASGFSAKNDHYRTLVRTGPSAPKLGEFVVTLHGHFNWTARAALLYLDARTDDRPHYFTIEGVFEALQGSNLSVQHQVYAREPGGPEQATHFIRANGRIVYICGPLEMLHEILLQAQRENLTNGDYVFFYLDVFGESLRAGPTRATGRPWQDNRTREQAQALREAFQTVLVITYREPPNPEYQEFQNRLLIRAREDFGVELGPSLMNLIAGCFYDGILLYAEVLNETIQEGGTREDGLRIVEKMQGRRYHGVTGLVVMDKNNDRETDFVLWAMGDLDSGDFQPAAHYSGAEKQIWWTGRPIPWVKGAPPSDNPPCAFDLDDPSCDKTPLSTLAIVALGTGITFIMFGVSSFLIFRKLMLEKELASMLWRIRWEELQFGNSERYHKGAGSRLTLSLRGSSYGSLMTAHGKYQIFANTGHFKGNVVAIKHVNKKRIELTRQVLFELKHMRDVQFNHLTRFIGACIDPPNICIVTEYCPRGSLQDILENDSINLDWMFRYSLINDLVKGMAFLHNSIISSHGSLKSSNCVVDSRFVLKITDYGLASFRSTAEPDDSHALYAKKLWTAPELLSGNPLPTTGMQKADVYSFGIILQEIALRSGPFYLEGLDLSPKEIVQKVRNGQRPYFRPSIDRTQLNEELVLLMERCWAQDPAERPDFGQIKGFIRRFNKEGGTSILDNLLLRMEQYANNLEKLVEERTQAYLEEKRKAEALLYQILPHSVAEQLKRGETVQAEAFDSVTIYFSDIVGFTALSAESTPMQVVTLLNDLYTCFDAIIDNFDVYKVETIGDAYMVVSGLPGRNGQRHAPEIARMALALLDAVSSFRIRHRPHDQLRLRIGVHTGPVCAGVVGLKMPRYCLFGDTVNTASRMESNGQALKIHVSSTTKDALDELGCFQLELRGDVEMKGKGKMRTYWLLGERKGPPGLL
Parathyroid hormone/parathyroid hormone-related peptide receptor (Homo sapiens), sequence (Q03431 whole entry, looked up): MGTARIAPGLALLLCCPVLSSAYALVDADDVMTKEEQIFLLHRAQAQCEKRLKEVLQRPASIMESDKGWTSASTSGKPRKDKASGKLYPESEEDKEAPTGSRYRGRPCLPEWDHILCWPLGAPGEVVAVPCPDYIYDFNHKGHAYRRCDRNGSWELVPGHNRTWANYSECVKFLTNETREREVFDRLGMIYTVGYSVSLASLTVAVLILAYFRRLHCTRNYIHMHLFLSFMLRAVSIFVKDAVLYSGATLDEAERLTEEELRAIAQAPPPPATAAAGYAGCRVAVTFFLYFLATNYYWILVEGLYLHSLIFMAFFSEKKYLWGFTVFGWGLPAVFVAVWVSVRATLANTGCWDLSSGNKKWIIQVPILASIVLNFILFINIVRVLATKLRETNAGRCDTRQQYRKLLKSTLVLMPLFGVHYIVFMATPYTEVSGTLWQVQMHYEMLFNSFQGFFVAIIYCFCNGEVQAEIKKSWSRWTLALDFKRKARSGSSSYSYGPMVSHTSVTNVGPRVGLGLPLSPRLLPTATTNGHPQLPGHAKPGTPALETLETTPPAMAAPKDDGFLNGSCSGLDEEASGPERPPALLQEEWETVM
Atrial natriuretic peptide receptor 1 (Homo sapiens), sequence (P16066 whole entry, looked up): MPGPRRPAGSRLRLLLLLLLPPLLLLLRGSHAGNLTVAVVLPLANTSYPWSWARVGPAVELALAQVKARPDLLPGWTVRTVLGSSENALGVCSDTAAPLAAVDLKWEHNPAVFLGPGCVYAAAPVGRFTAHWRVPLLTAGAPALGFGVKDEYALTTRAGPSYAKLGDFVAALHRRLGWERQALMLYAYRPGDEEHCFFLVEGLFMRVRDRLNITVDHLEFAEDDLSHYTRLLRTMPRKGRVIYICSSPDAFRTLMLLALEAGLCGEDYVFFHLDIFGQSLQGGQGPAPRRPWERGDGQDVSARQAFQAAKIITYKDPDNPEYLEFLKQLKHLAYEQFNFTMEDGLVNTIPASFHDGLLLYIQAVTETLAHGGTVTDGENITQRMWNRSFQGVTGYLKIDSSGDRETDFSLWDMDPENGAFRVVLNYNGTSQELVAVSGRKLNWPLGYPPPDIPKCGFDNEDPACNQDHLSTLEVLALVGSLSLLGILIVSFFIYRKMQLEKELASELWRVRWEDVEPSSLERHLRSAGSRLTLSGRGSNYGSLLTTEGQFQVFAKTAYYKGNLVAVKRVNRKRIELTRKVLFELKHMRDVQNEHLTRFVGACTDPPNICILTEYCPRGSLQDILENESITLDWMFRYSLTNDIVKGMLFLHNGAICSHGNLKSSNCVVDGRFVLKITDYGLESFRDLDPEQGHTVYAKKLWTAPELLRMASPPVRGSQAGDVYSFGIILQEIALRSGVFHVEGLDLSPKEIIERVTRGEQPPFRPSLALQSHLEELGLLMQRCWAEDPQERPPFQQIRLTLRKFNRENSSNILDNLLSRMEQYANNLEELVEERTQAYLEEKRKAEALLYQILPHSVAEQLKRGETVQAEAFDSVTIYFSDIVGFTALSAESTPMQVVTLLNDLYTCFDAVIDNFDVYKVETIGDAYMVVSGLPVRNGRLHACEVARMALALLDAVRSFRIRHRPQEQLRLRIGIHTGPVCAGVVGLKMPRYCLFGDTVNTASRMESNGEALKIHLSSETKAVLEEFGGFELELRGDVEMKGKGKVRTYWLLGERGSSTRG
T1 sequence (P78324 whole entry, looked up, the tested form may be a part): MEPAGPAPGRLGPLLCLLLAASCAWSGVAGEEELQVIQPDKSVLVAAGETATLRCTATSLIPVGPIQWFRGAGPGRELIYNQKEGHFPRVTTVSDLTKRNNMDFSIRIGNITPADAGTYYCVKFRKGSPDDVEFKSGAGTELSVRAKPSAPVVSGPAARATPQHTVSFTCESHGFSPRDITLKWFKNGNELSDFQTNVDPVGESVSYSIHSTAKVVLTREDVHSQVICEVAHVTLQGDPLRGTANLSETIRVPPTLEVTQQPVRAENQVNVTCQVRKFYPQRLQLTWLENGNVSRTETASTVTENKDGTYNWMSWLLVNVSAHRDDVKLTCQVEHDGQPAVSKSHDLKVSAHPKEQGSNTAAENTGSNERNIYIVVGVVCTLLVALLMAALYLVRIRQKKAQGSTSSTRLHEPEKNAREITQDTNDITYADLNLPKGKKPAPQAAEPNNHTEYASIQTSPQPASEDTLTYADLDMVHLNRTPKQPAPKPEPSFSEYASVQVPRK
T1 sequence (Q08722 whole entry, looked up, the tested form may be a part): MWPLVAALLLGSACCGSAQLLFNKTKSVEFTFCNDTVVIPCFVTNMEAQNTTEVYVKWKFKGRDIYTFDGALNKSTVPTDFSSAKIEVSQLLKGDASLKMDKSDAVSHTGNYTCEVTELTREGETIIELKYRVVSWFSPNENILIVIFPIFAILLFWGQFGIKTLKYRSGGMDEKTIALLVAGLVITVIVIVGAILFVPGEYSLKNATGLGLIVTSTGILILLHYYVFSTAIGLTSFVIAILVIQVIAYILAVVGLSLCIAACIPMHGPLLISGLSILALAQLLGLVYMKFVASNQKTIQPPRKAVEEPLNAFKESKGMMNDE

Consider `CNCCCC12CCC(c3ccccc31)c1ccccc12`, for which the Potency entry in [1], in assay [2], in [6], in assay [7], in assay [8] and in assay [11] was “inactive” in each case. The Potency result in [14] was “inactive”. Besides, the Potency in assay [3] is 20.9 µM (active); in assay [9], 21.1 µM (active) and 23.5 µM (active); in assay [10] it was 23.5 µM (active); in [12], 26.4 µM (active); in [13], 13.7 µM (active). Further, the result in [4] and in assay [5] was inactive.
As to `Nc1nc2c(ncn2COC(CO)CO)c(=O)[nH]1`, the Potency entry in assay [1], in assay [2], in assay [3], in [6], in [7] and in assay [8] was “inactive” throughout. The Potency result in assay [11], in [15], in assay [13], in [16] and in [14] was “inactive” throughout. In addition, the result in assay [4] and in assay [5] was inactive.
As to `CN(C)c1nc(N(C)C)nc(N(C)C)n1`, the Potency entry in assay [1], in assay [2], in assay [3], in assay [6], in assay [7] and in assay [17] was “inactive” each time. In addition, the Potency entry in [9], in [18], in assay [11], in assay [15], in [12] and in [13] was “inactive” in each case. For the same compound, the Potency entry in assay [16], in [14] and in assay [19] was “inactive” in each case. Further, the outcome in [4] and in [5] was inactive.
Take `CCc1cccc2c3c([nH]c12)C(CC)(CC(=O)O)OCC3` (stereo not drawn): the Potency entry in [1], in assay [2], in assay [3], in assay [6], in [7] and in assay [17] was “inactive” in each case. The Potency result in [9], in [10], in assay [18], in [11], in assay [15] and in assay [12] was “inactive” in each case. In addition, the Potency entry in assay [13], in assay [16], in assay [14] and in assay [19] was “inactive” in each case. Further, the result in assay [4] and in assay [5] was inactive.
In the case of `CC(C)C(=O)Nc1ccc([N+](=O)[O-])c(C(F)(F)F)c1`, the Potency result in [1], in [2], in assay [3], in assay [6], in assay [7] and in [8] was “inactive” throughout. For the same compound, the Potency result in assay [11], in assay [15] and in [14] was “inactive” in each case. The outcome in assay [4] was inactive. Moreover, the Potency in assay [9] was 11.8 nM (active); in assay [12] it was 0.59 µM (active); in assay [13] it was 12.1 µM (active); in assay [19], 11 µM (active).
For the compound `Clc1ccc(C(c2ccccc2Cl)C(Cl)Cl)cc1` (stereo not drawn), the Potency result in assay [1], in assay [2], in assay [6], in [7], in assay [8] and in [17] was “inactive” in each case. In addition, the Potency entry in assay [15], in assay [13], in [16] and in assay [19] was “inactive” throughout. The Potency result in [3] is “inactive and 18.7 µM (active)”; in [9] it was 23500 nM (active); in [10] it was 16.6 µM (active); in [11] it was 21.1 µM (active) and 18.7 µM (active); in assay [12] it was 16.8 µM (active) and 18.7 µM (active). Moreover, the outcome in [4] was inactive.
Regarding `COc1ccccc1OCCNCC(O)COc1cccc2[nH]c3ccccc3c12` (stereo not drawn), the Potency result in assay [1], in assay [2], in [3], in assay [6], in assay [7] and in assay [20] was “inactive” each time. Further, the Potency result in [17], in [9], in [11], in assay [15], in assay [12] and in assay [13] was “inactive” each time. Moreover, the Potency entry in [16] and in [14] was “inactive” each time. Moreover, the result in assay [4] and in [5] was inactive.
